Molecules are shown by their SMILES. About 83,000 compounds went through this panel and 20% of them were active in at least one assay; those are over-represented in the sample as a whole.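 Single-dose data. Exposure time 48 hours. Values below 10 considered active.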 A number with no mark means an inactive call. Calls of active or inactive are those of the source.

This passage reports growth results from PubChem BioAssay (NCI).

Common to all, as to assay: NCI-60 one-dose screen, 48 h (100 = growth as untreated, 0 = no growth, -100 = all killed)
Conditions in all cases: 10 µM unless noted

Experiment [1] deals with SR leukemia.
Experiment [2] deals with RPMI-8226 leukemia.
For experiment [3], the system named is OVCAR-8 ovarian.
The test system of experiment [4] is OVCAR-5 ovarian.
Experiment [5] relates to OVCAR-4 ovarian.
For experiment [6], the system named is SK-OV-3 ovarian.
In experiment [7] the test system is IGROV1 ovarian.
The test system of experiment [8] is OVCAR-3 ovarian.
For experiment [9], the system named is HS 578T breast.
In experiment [10] the test system is NCI/ADR-RES ovarian.
In experiment [11] the test system is T-47D breast.
Experiment [12] deals with BT-549 breast.
In experiment [13] the test system is MDA-MB-435 melanoma.
Experiment [14] has as its system SW-620 colon.
The subject of experiment [15] is MCF7 breast.
Experiment [16] relates to HCT-116 colon.
Experiment [17] deals with HCC-2998 colon.
Experiment [18] deals with KM12 colon.
The test system of experiment [19] is MDA-MB-468 breast.

As for `Nc1cccc(SCc2cc3ccccc3[nH]c2=O)c1`, the growth in experiment [1] was 36.5%; in [2], 33.1%; in experiment [3] it was 56.7%; in [4], 63.6%; in experiment [5], 44.1%; in experiment [6], 80%. For the same compound, the growth in experiment [7] is 72.9%; in experiment [8] it was 65.2%; in [9], 78.2%; in experiment [10], 67.8%; in experiment [11] it was 33.3%; in experiment [12], 46.7%. The growth in experiment [13] was 30.5%; in experiment [14], 23.5%; in experiment [15] it was 37.4%; in experiment [16], 50.3%; in [17] it was 26.8%; in experiment [18], 0.625% (active). Moreover, in experiment [19], the growth was 45.9%.
On to `COc1cc2nc(SCc3ccccc3)n(-c3ccc(Cl)cc3)c(=O)c2cc1OC`, for which the growth in experiment [1] was 5.33% (active); in experiment [2], 34%; in experiment [3] it was -19.9% (active); in [4] it was 34.3%; in experiment [5] it was -55.6% (active); in experiment [6] it was -19.1% (active). In addition, the growth in experiment [7] is 4.02% (active); in [8], -42.6% (active); in experiment [9], -9.89% (active); in experiment [10], -30.4% (active); in experiment [11] it was 45%; in [12], 0.336% (active). Moreover, the growth in [13] is 30.3%; in experiment [14] it was 9.44% (active); in experiment [15], 14.7%; in experiment [16], -41% (active); in experiment [17] it was 20.3%; in experiment [18], 40.5%. Also, the growth in experiment [19] was -10.9% (active).
As for `O=C(N=Nc1c(O)[nH]c2ccc([N+](=O)[O-])cc12)c1ccc2nc(-c3ccccc3)[nH]c2c1`, the growth is 30.9% in experiment [1]; 110% in experiment [2]; 65.1% in [3]; 107% in experiment [4]; 45.8% in [5]; 96.9% in [6]. Also, the growth was 76.9% in experiment [7]; -13.2% (active) in experiment [8]; 62.6% in experiment [9]; 103% in experiment [10]; 12.5% in [11]; 53.4% in [12]. The growth in [13] is 79.1%; in [14], 83.8%; in [15] it was 18.7%; in experiment [16] it was 10.7%; in experiment [17], 27.4%; in experiment [18], 99.5%. In experiment [19], the growth is 10.6%.
Consider `COc1ccc(/C=N/NC(=O)Cn2nc(Cc3ccc(OC)cc3)c3onc(C)c3c2=O)cc1`, for which the growth was 53.4% in experiment [1]; 53.7% in [2]; 45% in experiment [3]; 52.2% in [4]; -9.28% (active) in experiment [5]; 25.9% in experiment [6]. The growth in experiment [7] was 77.6%; in experiment [8], 50.8%; in experiment [9], 36.3%; in experiment [10] it was 40.6%; in [11] it was 40.7%; in experiment [12], 36.9%. The growth is 62% in [13]; 56.6% in experiment [14]; 45% in experiment [15]; 32.3% in experiment [16]; 6.89% (active) in [17]; 53% in experiment [18]. The growth in experiment [19] is 67.4%.
Turning to `CC(C)c1sc(NC(=O)c2cc(NC(=O)c3cc(NC(=O)c4cscn4)cn3C)cn2C)nc1C(=O)NCCCN(C)C`, the growth is -8.69% (active) in experiment [1]; 94.5% in experiment [2]; 2.77% (active) in experiment [3]; 10.5% in experiment [4]; 18.7% in experiment [5]; -14.5% (active) in experiment [6]. Further, the growth in experiment [7] was 13.3%; in experiment [8], 3.57% (active); in experiment [9] it was 23.3%; in experiment [10], 103%; in experiment [11], 13%; in experiment [12] it was -7.36% (active). The growth is 2.17% (active) in experiment [13]; 20.5% in [14]; 24.5% in [15]; -79.5% (active) in experiment [16]; -74.9% (active) in experiment [17]; 59.2% in experiment [18]. In experiment [19], the growth was -62.7% (active).
For `N/C(=N\N=C\c1ccc([N+](=O)[O-])cc1)c1c(N)nc(=S)[nH]c1-c1ccc(Cl)cc1Cl`, the growth in experiment [1] is 76.9%; in [2], 97.3%; in experiment [3], 98.4%; in experiment [4], 111%; in experiment [5], 111%; in experiment [6], 89.1%. In addition, the growth in [7] is 94.9%; in [8], 110%; in experiment [9], 87.1%; in experiment [10] it was 105%; in [11], 95.3%; in [12], 75.6%. In addition, the growth in [13] was 108%; in [14] it was 108%; in experiment [15], 88.2%; in experiment [16] it was 85.2%; in experiment [17], 106%; in experiment [18] it was 108%. In addition, the growth in experiment [19] was 90.8%.
As to `CN(C)c1ccnc(CNCCSC2(c3ccccc3)c3ccccc3C=Cc3ccccc32)c1`, the growth in [1] is -52.6% (active); in experiment [2], -48% (active); in experiment [3] it was -45.1% (active); in experiment [4] it was 1.39% (active); in experiment [5], 16.8%; in experiment [6], 6.47% (active). Further, the growth in experiment [7] is 11.1%; in experiment [8], -58.6% (active); in experiment [9] it was -34% (active); in experiment [10], -61.6% (active); in [11], -32% (active); in experiment [12], -47.1% (active). Moreover, the growth in experiment [13] is -86.3% (active); in experiment [14] it was -76.1% (active); in experiment [15] it was -75.8% (active); in experiment [16], -38.8% (active); in [17], -77.3% (active); in experiment [18], -61% (active). For the same compound, the growth in [19] was -55.3% (active).
On to `Cn1cc(-c2cc3nc(-c4cn(C)c5ncc(Br)cc45)cc(N)n3n2)c2cc(Cl)ccc21`, for which the growth in experiment [1] was -28.1% (active); in [2] it was -4.61% (active); in experiment [3], -54.4% (active); in experiment [4], -81.4% (active); in [5] it was -59.4% (active); in experiment [6] it was -69.2% (active). Also, the growth was -73.1% (active) in [7]; -54.4% (active) in experiment [8]; -36.1% (active) in [9]; -58.4% (active) in experiment [10]; -62% (active) in experiment [11]; -78.8% (active) in [12]. The growth in [13] is -88.4% (active); in experiment [14], -81.5% (active); in [16], -89.3% (active); in experiment [17] it was -99.1% (active); in [18], -58.5% (active); in [19] it was -88.5% (active).
